# Laboratory results: PubChem BioAssay (Tox21)
# Inconclusive results are not listed. Where a call stands in place of a potency, no number is given. Activity calls are given as the source filed them. Unless noted, calls come from the whole dose curve; as a rule, active = well fitted curve in the direction sought with a large enough effect in the repeat runs; inconclusive = weak or mixed curves; inactive = no such curve, though single readings can be large; an effect the other way counts as inactive or inconclusive.
# Tests used:
# [1] = biological target: Aryl hydrocarbon receptor (Homo sapiens) (UniProt P35869); assay: qHTS assay to identify small molecule that activate the aryl hydrocarbon receptor (AhR) signaling pathway (AID 743085); note: nearly all actives have a fitted effect of over 15% in size; note: potency is the fitted concentration of half-maximal effect;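 for activation: HG2L7.5c1 human HepG2 liver cells with stably integrated DRE-driven firefly reporter; series mostly up to about 70 µM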
# Outline: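 Luminescence (ONE-Glo) from a dioxin-responsive-element luciferase reporter in HG2L7.5c1 HepG2 cells after 24 hr compound exposure at 37C; viability measured by CellTiter-Fluor fluorescence beforehand.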
# [2] = qHTS assay to identify small molecule that activate the aryl hydrocarbon receptor (AhR) signaling pathway - cell viability counter screen (AID 743086);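 note: HepG2 liver cells carrying the AhR DRE luciferase reporter; series mostly up to about 70 µM; nearly all actives have a fitted effect of over 45% in size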
# Outline: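 HepG2-AhR-luc (HG2L7.5c1) cells, 4000/well, were preincubated 5 h at 37C, exposed to compound in qHTS format for 24 hr at 37C, then given CellTiter-Fluor for 30 min; viability was read as fluorescence in the reporter wells.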
# [3] = biological target: Peroxisome proliferator-activated receptor gamma (Homo sapiens) (UniProt P37231); assay: qHTS assay to identify small molecule agonists of the peroxisome proliferator-activated receptor gamma (PPARg) signaling pathway (AID 743094; active = well fitted activation curve with a large enough effect in the signal ratio in the repeat runs, not every such curve was filed as active; the % refers to the signal ratio)
# Outline: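 Quantitative HTS agonist mode: stable HEK293H line with UAS-beta-lactamase reporter under PPARg control, 17 h compound exposure at 37C, fluorescence after 1 h FRET substrate loading at room temperature.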
# [4] = biological target: Peroxisome proliferator-activated receptor gamma (Homo sapiens) (UniProt P37231); assay: qHTS assay to identify small molecule antagonists of the peroxisome proliferator-activated receptor gamma (PPARg) signaling pathway (AID 743191; calls by dose curve; note: series mostly up to about 63 µM; nearly all actives have a fitted effect of over 30% in size)
# Outline: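 GeneBLAzer PPARg UAS-bla HEK293H cells carrying a UAS-driven beta-lactamase reporter were plated at 3000 cells/well, preincubated 5 h at 37C, then given compound for 17 h at 37C; LiveBLAzer B/G FRET substrate was read after 1 h at room temperature.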
# [5] = qHTS assay to identify small molecule antagonists of the peroxisome proliferator-activated receptor gamma (PPARg) signaling pathway - cell viability counter screen (AID 743194); note: nearly all actives have a fitted effect of over 55% in size
# Outline: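 PPARg-UAS-bla HEK293H cells were plated, rested 5 h at 37 C, then treated with compounds plus rosiglitazone (50 nM final) for 17 h at 37 C; viability was then read by CellTiter-Glo luminescence after 30 min at room temperature.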
# [6] = qHTS assay for small molecule agonists of the antioxidant response element (ARE) signaling pathway - cell viability counter screen (AID 743203; calls by dose curve; note: nearly all actives have a fitted effect of over 55% in size)
# Outline: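 Seeded at 2,000 cells/well, ARE-bla HepG2 cells were incubated 5 hrs before compound addition. After 16 hrs of treatment at 37C with 5% CO2, CellTiter-Glo reagent was added and luminescence read 30 min later.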
# [7] = qHTS assay for small molecule activators of the heat shock response signaling pathway - cell viability counter screen (AID 743209); note: nearly all actives have a fitted effect of over 50% in size
# Outline: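 First, HSE-bla HeLa cells were seeded at 1500 cells/well and kept overnight at 37 C. Next, compounds were pinned in and incubated 5 h. After the FRET substrate step, CellTiter-Glo was added and luminescence read 30 min later.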
# [8] = qHTS assay for small molecule activators of the heat shock response signaling pathway (AID 743210; active = well fitted activation curve with a large enough effect in the signal ratio in the repeat runs, with a control signal flat, not every such curve was filed as active; the % refers to the signal ratio; note: series mostly up to about 63 µM)
# Outline: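 HSE-bla HeLa cells (beta-lactamase reporter under heat shock response elements) were exposed to compounds for 5 h at 37 C, then loaded with LiveBLAzer B/G FRET substrate for 2.5 h at room temperature before fluorescence reading.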
# [9] = qHTS assay to identify small molecule agonists of the peroxisome proliferator-activated receptor delta (PPARd) signaling pathway - cell viability counter screen (AID 743211); note: nearly all actives have a fitted effect of over 55% in size
# Outline: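 Viability was measured as CellTiter-Glo luminescence (30 min, room temperature) in the same wells as the beta-lactamase readout. GeneBLAzer PPARd UAS-bla HEK293H cells received compound after 5 h plating and were incubated 17 h at 37 C.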
# [10] = biological target: Peroxisome proliferator-activated receptor delta (Homo sapiens) (UniProt Q03181); assay: qHTS assay to identify small molecule agonists of the peroxisome proliferator-activated receptor delta (PPARd) signaling pathway (AID 743212; calls by dose curve)
# Outline: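 GeneBLAzer PPARd UAS-bla HEK293H cells (beta-lactamase reporter under UAS control), plated and rested 5 h at 37 C, then exposed to compounds in DMSO at 37 C; LiveBLAzer B/G FRET substrate added, 2 h room temperature, fluorescence read.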
# [11] = qHTS assay to identify small molecule antagonists of the peroxisome proliferator-activated receptor delta (PPARd) signaling pathway - cell viability counter screen (AID 743213); note: nearly all actives have a fitted effect of over 50% in size
# Outline: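 In this counter screen, HEK293H cells carrying a UAS-beta-lactamase reporter are co-treated with test compounds and 300 nM L165041 (final) for 17 h at 37 C; cell viability is quantified by CellTiter-Glo luminescence.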
# [12] = qHTS assay to identify small molecule agonists of the farnesoid-X-receptor (FXR) signaling pathway - cell viability counter screen (AID 743218); note: nearly all actives have a fitted effect of over 45% in size
# Outline: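 Cytotoxicity counter-screen run in parallel, same wells: FXR-UAS-bla HEK 293T cells dosed 16 h at 37 C, viability read by CellTiter-Glo luminescence after 30 min at room temperature.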
# [13] = qHTS assay to identify small molecule antagonists of the farnesoid-X-receptor (FXR) signaling pathway - cell viability counter screen (AID 743221; active = well fitted cell-killing curve with a large enough effect in the repeat runs, not every such curve was filed as active; note: nearly all actives have a fitted effect of over 50% in size)
# Outline: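 Cytotoxicity counter screen run in the FXR-bla reporter wells: HEK 293T cells exposed to compound with 50 uM (final) chenodeoxycholic acid for 16 h, 37 C, then viability measured by CellTiter-Glo luminescence after 30 min, room temperature.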
# [14] = biological target: Vitamin D3 receptor (Homo sapiens) (UniProt P11473); assay: qHTS assay to identify small molecule antagonists of the vitamin D receptor (VDR) signaling pathway (AID 743223; active = well fitted inhibition curve with a large enough effect in the signal ratio in the repeat runs, not every such curve was filed as active; the % refers to the signal ratio)
# Outline: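 Antagonist mode: compound added to VDR-bla cells alongside agonist 1alpha,25-dihydroxyvitamin D3 (3 nM final), incubation 16 h at 37C. Read-out is LiveBLAzer FRET fluorescence, 2 h at room temperature.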
# [15] = qHTS assay to identify small molecule agonists of the vitamin D receptor (VDR) signaling pathway - cell viability counter screen (AID 743224); note: series mostly up to about 63 µM; nearly all actives have a fitted effect of over 50% in size
# Outline: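 Viability is measured in the same wells as the VDR-bla reporter assay: after 16 h compound treatment and 2 h substrate loading, CellTiter-Glo is added and luminescence read 30 min later.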
# [16] = qHTS assay for small molecule agonists of the antioxidant response element (ARE) signaling pathway (AID 743202; active = well fitted activation curve with a large enough effect in the signal ratio in the repeat runs, not every such curve was filed as active; the % refers to the signal ratio; note: potency is the fitted concentration of half-maximal effect)
# Outline: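 Read-out: LiveBLAzer B/G FRET substrate fluorescence after 2 h at room temperature, following 16 h compound treatment at 37 C of HepG2 cells carrying an ARE-driven beta-lactamase reporter.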
# [17] = biological target: Peroxisome proliferator-activated receptor delta (Homo sapiens) (UniProt Q03181); assay: qHTS assay to identify small molecule antagonists of the peroxisome proliferator-activated receptor delta (PPARd) signaling pathway (AID 743215; active = well fitted inhibition curve with a large enough effect in the signal ratio in the repeat runs, not every such curve was filed as active; the % refers to the signal ratio;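 note: cells stimulated with agonist L165041 at 300 nM final during compound exposure; series mostly up to about 62 µM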)
# Outline: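 Inhibition of L165041-driven (300 nM final) PPARd signaling is scored in HEK293H UAS-bla cells. Exposure lasts 17 h at 37 C; beta-lactamase activity is then read by FRET substrate fluorescence after 2 h at room temperature.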
# [18] = biological target: Bile acid receptor (Homo sapiens) (UniProt Q96RI1); assay: qHTS assay to identify small molecule antagonists of the farnesoid-X-receptor (FXR) signaling pathway (AID 743217; active = well fitted inhibition curve with a large enough effect in the signal ratio in the repeat runs, not every such curve was filed as active; the % refers to the signal ratio)
# Outline: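 Antagonist mode against 50 uM (final) chenodeoxycholic acid stimulation in FXR-bla HEK 293T cells, 16 h at 37 °C. Inhibition detected as reduced beta-lactamase activity via LiveBLAzer B/G FRET fluorescence after 2 h at room temperature.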
# [19] = biological target: Bile acid receptor (Homo sapiens) (UniProt Q96RI1); assay: qHTS assay to identify small molecule agonists of the farnesoid-X-receptor (FXR) signaling pathway (AID 743220; active = well fitted activation curve with a large enough effect in the signal ratio in the repeat runs, not every such curve was filed as active; the % refers to the signal ratio)
# Outline: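 Beta-lactamase reporter under UAS control in GeneBLAzer FXR HEK 293T cells (5000/well) measured with LiveBLAzer FRET substrate after 2 h at room temperature. Compound exposure lasted 16 h at 37C.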
# [20] = biological target: Vitamin D3 receptor (Homo sapiens) (UniProt P11473); assay: qHTS assay to identify small molecule agonists of the vitamin D receptor (VDR) signaling pathway (AID 743222; calls by dose curve)
# Outline: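 Quantitative HTS agonist-mode screen: compounds in DMSO were pin-transferred onto VDR-bla cells and incubated 16 h at 37C, 5% CO2. Reporter activity was detected with LiveBLAzer B/G FRET substrate after 2 h at room temperature.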
# Sequence of Bile acid receptor (Homo sapiens) (Q96RI1 whole entry, looked up): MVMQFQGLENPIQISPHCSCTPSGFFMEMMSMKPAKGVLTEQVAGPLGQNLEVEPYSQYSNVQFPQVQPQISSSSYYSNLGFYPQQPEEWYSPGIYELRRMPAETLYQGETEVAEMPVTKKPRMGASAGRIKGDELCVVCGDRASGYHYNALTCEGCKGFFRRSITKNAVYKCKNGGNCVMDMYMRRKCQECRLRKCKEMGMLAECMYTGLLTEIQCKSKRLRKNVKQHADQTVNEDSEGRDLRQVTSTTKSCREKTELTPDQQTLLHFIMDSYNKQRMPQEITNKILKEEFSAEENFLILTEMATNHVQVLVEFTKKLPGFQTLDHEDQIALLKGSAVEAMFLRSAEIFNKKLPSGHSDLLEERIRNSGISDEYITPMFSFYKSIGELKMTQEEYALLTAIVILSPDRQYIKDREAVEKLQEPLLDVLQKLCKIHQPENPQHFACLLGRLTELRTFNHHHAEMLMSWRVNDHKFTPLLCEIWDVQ
# Sequence of Peroxisome proliferator-activated receptor gamma (Homo sapiens) (P37231 whole entry, looked up): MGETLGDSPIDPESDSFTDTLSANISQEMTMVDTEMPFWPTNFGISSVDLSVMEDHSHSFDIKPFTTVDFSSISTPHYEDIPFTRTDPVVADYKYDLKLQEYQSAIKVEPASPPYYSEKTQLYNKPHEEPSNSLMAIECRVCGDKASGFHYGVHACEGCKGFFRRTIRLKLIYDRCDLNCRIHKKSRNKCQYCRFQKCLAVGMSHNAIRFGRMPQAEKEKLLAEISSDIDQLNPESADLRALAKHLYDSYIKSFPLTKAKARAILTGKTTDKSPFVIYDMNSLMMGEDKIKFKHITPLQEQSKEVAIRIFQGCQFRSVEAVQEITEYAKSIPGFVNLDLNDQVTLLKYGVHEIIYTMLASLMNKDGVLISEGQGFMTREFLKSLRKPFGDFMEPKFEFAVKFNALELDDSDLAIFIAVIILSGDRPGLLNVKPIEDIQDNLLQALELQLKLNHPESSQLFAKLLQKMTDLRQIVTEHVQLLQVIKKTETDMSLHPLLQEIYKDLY
# Sequence of Peroxisome proliferator-activated receptor delta (Homo sapiens) (Q03181 whole entry, looked up): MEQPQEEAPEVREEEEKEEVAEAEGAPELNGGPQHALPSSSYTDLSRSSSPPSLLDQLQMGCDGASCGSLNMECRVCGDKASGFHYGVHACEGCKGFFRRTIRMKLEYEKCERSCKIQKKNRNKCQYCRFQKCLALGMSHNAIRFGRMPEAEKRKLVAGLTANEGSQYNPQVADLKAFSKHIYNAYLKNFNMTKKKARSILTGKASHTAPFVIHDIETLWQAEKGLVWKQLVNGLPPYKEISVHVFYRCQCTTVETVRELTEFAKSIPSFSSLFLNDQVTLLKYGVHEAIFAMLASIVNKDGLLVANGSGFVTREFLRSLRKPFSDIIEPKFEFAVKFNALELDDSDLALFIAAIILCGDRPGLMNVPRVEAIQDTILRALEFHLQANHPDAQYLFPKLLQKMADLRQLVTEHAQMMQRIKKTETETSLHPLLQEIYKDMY
# Sequence of Aryl hydrocarbon receptor (Homo sapiens) (P35869 whole entry, looked up): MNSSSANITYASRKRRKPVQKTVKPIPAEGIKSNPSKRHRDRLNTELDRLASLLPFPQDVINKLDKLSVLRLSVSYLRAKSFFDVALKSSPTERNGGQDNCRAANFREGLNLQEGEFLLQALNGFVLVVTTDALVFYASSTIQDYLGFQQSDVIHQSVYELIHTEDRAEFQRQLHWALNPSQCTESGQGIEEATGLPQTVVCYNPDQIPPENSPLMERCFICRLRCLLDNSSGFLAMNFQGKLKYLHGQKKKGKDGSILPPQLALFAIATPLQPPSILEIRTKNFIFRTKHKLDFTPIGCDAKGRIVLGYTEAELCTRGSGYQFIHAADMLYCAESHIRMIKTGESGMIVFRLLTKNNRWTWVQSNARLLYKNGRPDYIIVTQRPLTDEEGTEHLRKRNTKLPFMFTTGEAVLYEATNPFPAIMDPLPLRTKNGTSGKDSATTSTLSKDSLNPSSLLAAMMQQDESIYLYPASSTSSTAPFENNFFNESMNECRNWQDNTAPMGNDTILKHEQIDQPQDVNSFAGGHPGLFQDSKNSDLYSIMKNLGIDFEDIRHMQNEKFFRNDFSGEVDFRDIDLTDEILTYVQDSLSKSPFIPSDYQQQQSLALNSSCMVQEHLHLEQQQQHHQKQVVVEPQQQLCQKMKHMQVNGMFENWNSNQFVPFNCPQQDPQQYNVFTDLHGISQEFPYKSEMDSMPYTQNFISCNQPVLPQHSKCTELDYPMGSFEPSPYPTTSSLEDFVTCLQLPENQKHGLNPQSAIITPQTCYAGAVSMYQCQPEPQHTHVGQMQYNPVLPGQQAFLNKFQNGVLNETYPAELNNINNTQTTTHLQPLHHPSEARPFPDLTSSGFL
# Sequence of Vitamin D3 receptor (Homo sapiens) (P11473 whole entry, looked up): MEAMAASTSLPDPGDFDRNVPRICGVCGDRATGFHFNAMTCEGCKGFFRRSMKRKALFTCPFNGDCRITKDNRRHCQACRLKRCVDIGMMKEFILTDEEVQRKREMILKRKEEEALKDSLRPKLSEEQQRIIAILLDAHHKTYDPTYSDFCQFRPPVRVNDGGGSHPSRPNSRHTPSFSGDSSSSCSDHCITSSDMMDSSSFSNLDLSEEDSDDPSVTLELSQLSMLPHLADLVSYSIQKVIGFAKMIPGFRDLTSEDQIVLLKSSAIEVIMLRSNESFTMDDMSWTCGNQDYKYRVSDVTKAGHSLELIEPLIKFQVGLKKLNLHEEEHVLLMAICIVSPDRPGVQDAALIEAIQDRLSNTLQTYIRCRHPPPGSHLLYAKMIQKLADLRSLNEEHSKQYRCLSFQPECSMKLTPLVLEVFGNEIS
SMILES,Potency [1],outcome [2],Potency [3],Potency [4],Potency [5],Potency [6],outcome [7],Potency [8],Potency [9],outcome [10],Potency [11],Potency [12],outcome [13],outcome [14],Potency [15],Potency [16],outcome [17],outcome [18],outcome [19],outcome [20]
CC(C)OC(C)C,inactive,inactive,inactive,inactive,inactive,inactive,inactive,inactive,inactive,inactive,inactive,inactive,inactive,inactive,inactive,,,,,
NCCC(O)(P(=O)(O)O)P(=O)(O)O,inactive,inactive,inactive,,inactive,inactive,inactive,inactive,inactive,inactive,inactive,inactive,inactive,,,inactive,inactive,inactive,inactive,
CC(=O)OC1C2(C)CCC(C2)C1(C)C (centres undefined),inactive,inactive,inactive,inactive,inactive,,inactive,inactive,inactive,inactive,inactive,,inactive,,inactive,,inactive,inactive,inactive,
CC(=O)N(CC(O)CN(C(C)=O)c1c(I)c(C(=O)NCC(O)CO)c(I)c(C(=O)NCC(O)CO)c1I)c1c(I)c(C(=O)NCC(O)CO)c(I)c(C(=O)NCC(O)CO)c1I (centres undefined),inactive,inactive,inactive,inactive,,inactive,inactive,inactive,inactive,inactive,inactive,inactive,inactive,inactive,inactive,inactive,inactive,,inactive,
Cc1cccc(C)c1NC(=O)CN1CCCCCC1,inactive,inactive,inactive,,inactive,inactive,inactive,inactive,inactive,inactive,inactive,inactive,inactive,inactive,inactive,inactive,inactive,,,inactive
COC(=O)C(C)O (centres undefined),inactive,inactive,inactive,inactive,,,inactive,inactive,inactive,,inactive,inactive,inactive,,inactive,inactive,inactive,inactive,inactive,inactive
CCOc1ccc2nc(N)sc2c1,2.15 µM (active),inactive,inactive,,inactive,,inactive,inactive,inactive,,inactive,inactive,inactive,,inactive,48.2 µM (active),,,,
CC(=O)Oc1cc(C(C)C)c(OCCN(C)C)cc1C,inactive,inactive,inactive,,inactive,inactive,inactive,inactive,inactive,,inactive,inactive,inactive,inactive,inactive,inactive,,,,
Cc1ccc(C=O)s1,inactive,inactive,inactive,,inactive,inactive,inactive,,inactive,inactive,inactive,inactive,inactive,inactive,inactive,inactive,inactive,,,inactive
ICCc1ccccc1,inactive,inactive,inactive,,inactive,,inactive,inactive,inactive,inactive,inactive,inactive,inactive,inactive,inactive,inactive,inactive,,,inactive
COc1nc(C)nc(NC(=O)NS(=O)(=O)c2ccccc2OCCCl)n1,inactive,inactive,inactive,,inactive,inactive,,inactive,inactive,,inactive,inactive,inactive,,,inactive,inactive,inactive,inactive,inactive
CC(C)CCCCCCc1ccc(OCCOCCO)cc1,inactive,inactive,inactive,,inactive,inactive,,inactive,inactive,,inactive,inactive,inactive,,inactive,inactive,,,,
COc1ccc(S(=O)(=O)Nc2nnc(CC(C)C)s2)cc1,inactive,inactive,inactive,,inactive,inactive,,inactive,inactive,inactive,inactive,,inactive,,,inactive,,,,
CC(C)C(=O)OC/C=C/c1ccccc1,inactive,inactive,inactive,,inactive,inactive,inactive,inactive,inactive,inactive,,inactive,inactive,inactive,inactive,inactive,inactive,inactive,inactive,inactive
CN(C)Cc1ccccc1,inactive,inactive,inactive,,inactive,inactive,,inactive,inactive,inactive,inactive,inactive,inactive,inactive,inactive,inactive,inactive,,,inactive
O=C(O)[C@@H](O)[C@H](O)[C@H](O)[C@@H](O)C(=O)O,inactive,inactive,inactive,,inactive,inactive,,inactive,inactive,,inactive,inactive,inactive,,inactive,inactive,inactive,,,
CS(=O)(=O)c1ccc([C@@H](O)[C@@H](CF)NC(=O)C(Cl)Cl)cc1,inactive,inactive,inactive,,inactive,inactive,,inactive,inactive,inactive,inactive,inactive,inactive,,,inactive,inactive,inactive,inactive,
